# Experiments:
# Assay in all cases: DAPPL (digital affinity profiling via proximity ligation, sequencing); 10 mM Tris-HCl pH 7.5, 50 mM NaCl, 1 mM DTT, 4% glycerol, room temperature, 30 min; GST-TFs on glutathione beads, 16-mer random dsDNA library, 0.1% formaldehyde crosslink after washing; high values mean tight binding
# Conditions in all cases: protein: recombinant; tags: N-terminal GST; dsDNA, one strand shown
# FLI1 = biological target: T1, FLI1 (Homo sapiens, UniProt Q01543 1-452)
# T1 sequence: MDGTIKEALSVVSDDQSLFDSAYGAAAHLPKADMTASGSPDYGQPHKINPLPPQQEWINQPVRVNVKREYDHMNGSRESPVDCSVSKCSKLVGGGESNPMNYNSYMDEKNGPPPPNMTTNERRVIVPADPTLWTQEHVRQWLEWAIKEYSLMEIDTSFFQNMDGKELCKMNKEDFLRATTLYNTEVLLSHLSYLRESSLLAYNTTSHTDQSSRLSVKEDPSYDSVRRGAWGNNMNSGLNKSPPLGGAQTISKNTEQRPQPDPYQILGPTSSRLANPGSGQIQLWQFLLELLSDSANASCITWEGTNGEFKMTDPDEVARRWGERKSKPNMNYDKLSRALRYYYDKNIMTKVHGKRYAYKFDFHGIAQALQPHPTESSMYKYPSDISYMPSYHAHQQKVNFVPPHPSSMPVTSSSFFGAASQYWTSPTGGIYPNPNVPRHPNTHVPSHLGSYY
# Procedure, shortened: (§1)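 Binding signal is defined as a hexamer's read frequency for one factor over its frequency for the tag-only sample. To obtain reads, GST-fused human transcription factors were expressed in yeast, captured on glutathione beads, barcoded with DNA and pooled with that sample. Pools met 200 nmole of a 16-mer random double-stranded DNA library in Tris/NaCl/DTT/glycerol buffer for 30 min at room temperature before washing, 0.1% formaldehyde crosslinking, proximity ligation (BsaI/T4 ligase, 1 h, 37 °C), PCR and Illumina NextSeq500 sequencing.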
# ELK1 = biological target: T2, ELK1 (Homo sapiens, UniProt P19419 1-428)
# T2 sequence: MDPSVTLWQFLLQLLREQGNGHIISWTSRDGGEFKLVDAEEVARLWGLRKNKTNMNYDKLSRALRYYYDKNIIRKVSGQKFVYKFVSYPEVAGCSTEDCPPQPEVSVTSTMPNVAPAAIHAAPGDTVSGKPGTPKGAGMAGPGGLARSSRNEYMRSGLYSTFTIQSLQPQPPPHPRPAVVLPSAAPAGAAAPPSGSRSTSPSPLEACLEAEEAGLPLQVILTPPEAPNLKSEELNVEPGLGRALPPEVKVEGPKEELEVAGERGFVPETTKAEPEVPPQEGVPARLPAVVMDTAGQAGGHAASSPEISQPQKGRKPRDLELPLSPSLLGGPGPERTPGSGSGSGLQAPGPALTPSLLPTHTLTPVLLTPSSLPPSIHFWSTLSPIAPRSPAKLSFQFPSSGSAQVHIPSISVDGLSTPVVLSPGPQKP
# Procedure, shortened: as §1
# GABPA = biological target: T3, GABPA (Homo sapiens, UniProt Q06546 1-454)
# T3 sequence: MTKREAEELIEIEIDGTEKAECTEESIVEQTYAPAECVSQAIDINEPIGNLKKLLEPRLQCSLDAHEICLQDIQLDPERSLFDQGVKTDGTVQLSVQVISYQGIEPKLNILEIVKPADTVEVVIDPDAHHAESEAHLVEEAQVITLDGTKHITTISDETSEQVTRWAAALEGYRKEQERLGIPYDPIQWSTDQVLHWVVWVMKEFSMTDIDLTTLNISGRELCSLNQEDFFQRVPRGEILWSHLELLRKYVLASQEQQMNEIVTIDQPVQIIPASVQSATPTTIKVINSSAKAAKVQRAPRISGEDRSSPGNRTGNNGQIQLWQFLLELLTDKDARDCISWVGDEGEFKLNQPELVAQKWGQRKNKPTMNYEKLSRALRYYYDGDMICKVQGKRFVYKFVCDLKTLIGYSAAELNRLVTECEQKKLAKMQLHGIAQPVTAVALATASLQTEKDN
# Procedure, shortened: as §1
# ERG = biological target: T4, ERG (Homo sapiens, UniProt P11308 1-479)
# T4 sequence: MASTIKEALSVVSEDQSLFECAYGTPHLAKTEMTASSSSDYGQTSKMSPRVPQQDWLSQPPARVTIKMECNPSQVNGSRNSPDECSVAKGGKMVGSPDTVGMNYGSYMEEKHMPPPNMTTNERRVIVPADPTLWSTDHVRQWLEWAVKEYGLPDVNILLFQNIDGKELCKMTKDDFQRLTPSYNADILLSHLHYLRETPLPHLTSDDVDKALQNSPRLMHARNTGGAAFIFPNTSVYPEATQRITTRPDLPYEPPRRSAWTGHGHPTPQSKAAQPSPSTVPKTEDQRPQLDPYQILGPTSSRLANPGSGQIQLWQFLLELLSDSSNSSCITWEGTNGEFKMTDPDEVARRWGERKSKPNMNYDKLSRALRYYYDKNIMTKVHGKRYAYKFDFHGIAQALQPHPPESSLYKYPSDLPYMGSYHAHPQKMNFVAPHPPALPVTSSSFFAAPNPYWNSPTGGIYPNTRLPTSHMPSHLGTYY
# Procedure, shortened: as §1
# ELF1 = ELF1 (Homo sapiens, UniProt P32519 1-619)
# Procedure, shortened: as §1
# EHF = biological target: T5, EHF (Homo sapiens, UniProt Q9NZC4 1-300)
# T5 sequence: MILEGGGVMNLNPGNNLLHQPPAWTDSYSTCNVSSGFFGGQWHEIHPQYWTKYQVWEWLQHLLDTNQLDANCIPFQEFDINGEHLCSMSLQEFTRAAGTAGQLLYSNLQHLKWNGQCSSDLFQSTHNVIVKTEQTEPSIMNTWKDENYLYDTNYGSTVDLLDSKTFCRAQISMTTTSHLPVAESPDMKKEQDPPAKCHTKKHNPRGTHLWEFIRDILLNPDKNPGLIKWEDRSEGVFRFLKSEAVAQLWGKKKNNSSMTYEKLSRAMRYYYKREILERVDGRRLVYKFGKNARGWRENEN
# Procedure, shortened: as §1
# SPI1 = SPI1 (Homo sapiens, UniProt P17947 1-270)
# Procedure, shortened: as §1
# SPIB = SPIB (Homo sapiens, UniProt Q01892 1-262)
# Procedure, shortened: as §1
# ELK3 = biological target: T6, ELK3 (Homo sapiens, UniProt P41970 1-407)
# T6 sequence: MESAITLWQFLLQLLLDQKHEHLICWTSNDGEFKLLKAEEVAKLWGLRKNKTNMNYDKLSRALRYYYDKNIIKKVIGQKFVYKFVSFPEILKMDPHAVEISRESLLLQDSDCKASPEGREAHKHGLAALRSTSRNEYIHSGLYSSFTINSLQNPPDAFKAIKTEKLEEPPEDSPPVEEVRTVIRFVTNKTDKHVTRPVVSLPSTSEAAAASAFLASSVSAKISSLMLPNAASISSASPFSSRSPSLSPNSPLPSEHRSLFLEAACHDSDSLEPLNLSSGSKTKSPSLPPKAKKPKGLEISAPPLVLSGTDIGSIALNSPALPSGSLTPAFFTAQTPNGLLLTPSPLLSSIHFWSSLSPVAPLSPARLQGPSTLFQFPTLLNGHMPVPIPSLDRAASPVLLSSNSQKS
# Procedure, shortened: as §1
# Chain of SPIB (Q01892 whole entry): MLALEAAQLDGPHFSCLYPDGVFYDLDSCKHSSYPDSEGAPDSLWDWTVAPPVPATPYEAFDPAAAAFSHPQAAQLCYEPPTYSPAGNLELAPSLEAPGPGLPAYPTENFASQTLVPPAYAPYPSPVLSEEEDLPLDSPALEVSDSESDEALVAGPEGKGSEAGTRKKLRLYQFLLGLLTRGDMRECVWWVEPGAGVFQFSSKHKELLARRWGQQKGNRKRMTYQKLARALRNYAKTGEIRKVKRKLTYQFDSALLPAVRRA
# Chain of ELF1 (P32519 whole entry): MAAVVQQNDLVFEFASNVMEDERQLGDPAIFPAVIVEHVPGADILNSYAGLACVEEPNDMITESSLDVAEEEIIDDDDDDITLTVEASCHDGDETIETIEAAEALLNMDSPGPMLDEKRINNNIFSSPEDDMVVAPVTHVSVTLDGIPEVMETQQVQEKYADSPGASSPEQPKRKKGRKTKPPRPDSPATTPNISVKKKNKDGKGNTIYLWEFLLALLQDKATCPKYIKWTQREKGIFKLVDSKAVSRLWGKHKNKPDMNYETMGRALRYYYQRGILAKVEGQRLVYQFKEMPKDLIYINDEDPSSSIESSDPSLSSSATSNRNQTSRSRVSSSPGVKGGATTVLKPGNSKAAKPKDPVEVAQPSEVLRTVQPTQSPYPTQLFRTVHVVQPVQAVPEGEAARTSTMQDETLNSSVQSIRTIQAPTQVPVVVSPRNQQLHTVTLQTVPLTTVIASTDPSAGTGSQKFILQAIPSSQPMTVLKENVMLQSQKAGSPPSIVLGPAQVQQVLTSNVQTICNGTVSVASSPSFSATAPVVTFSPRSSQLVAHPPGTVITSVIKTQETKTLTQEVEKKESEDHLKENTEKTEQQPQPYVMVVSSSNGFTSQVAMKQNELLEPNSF
sequence,measurement,setting,value
CCGCTT,binding signal,FLI1,"1.89 fold enrichment (6-mer frequency, TF over GST control)"
same,binding signal,ELK1,"1.89 fold enrichment (6-mer frequency, TF over GST control)"
same,binding signal,GABPA,"1.84 fold enrichment (6-mer frequency, TF over GST control)"
same,binding signal,ERG,"1.85 fold enrichment (6-mer frequency, TF over GST control)"
same,binding signal,ELF1,"1.92 fold enrichment (6-mer frequency, TF over GST control)"
same,binding signal,EHF,"1.93 fold enrichment (6-mer frequency, TF over GST control)"
same,binding signal,SPI1,"2.69 fold enrichment (6-mer frequency, TF over GST control)"
same,binding signal,SPIB,"1.93 fold enrichment (6-mer frequency, TF over GST control)"
same,binding signal,ELK3,"2.06 fold enrichment (6-mer frequency, TF over GST control)"
